{
  "source": "PubChem BioAssay AID1117361",
  "about": "(Southern Research Institute, 2015)",
  "note": "The campaign covered roughly 3,600 compounds. About 900 (25%) were called active. The rule behind the calls is not given here. The list is a sample of the results. Where a call stands in place of a potency, no number is given. Potency and affinity values are given separately.",
  "data": [
    {"molecular_target": "Protein Tat (Human immunodeficiency virus type 1 group M subtype B (isolate HXB2)) (UniProt P04608)", "assay": "HIV-1 Tat–TAR interaction blockers – biochemical, fluorescence polarization, FAM-labeled TAR RNA, counter-screen for Vif-APOBEC3G degradation inhibitor project, dose response (AID 1117361)", "conditions": "Tat-TAR RNA binding; series mostly up to 100 µM", "values": [
      {"compound": "Cc1ccc(N=Nc2ccc(N)cc2C)c(S(N)(=O)=O)c1", "outcome": "inactive"},
      {"compound": "Cc1c(C(=O)O)oc2ccc(S(=O)(=O)N3CCC(C)CC3)cc12", "outcome": "inactive"},
      {"compound": "CCOC(=O)CNc1nc2ccccc2n2c(C)nnc12", "outcome": "inactive"},
      {"compound": "CC(C)c1nc2ccccc2n1CCC(=O)O", "outcome": "inactive"},
      {"compound": "O=C1CN(C(=O)COC(=O)CCSc2ccccc2Cl)c2ccccc2N1", "outcome": "inactive"},
      {"compound": "Cc1ccc(-c2nnc(SCC(=O)N3CC(C)CC(C)C3)o2)cc1C", "note": "(centres undefined)", "outcome": "inactive"},
      {"compound": "Cc1ccc(-n2nnc3c(=O)n(CC(=O)c4ccccc4)cnc32)cc1", "outcome": "inactive"},
      {"compound": "Cn1c(=O)c2c(nc(NCCc3ccccc3)n2Cc2ccccc2)n(C)c1=O", "outcome": "inactive"},
      {"compound": "CC(=O)c1ccc(N2CCN(C(=O)C3CCC3)CC2)cc1", "outcome": "inactive"},
      {"compound": "CC1(C)CC(=O)C2=C(C1)NCN(Cc1ccc3c(c1)OCO3)C2", "outcome": "inactive"},
      {"compound": "COC(=O)c1cccc(NC(=O)c2ccc3c(c2)C(=O)N(CC2CCCO2)C3=O)c1", "note": "(centres undefined)", "outcome": "inactive"},
      {"compound": "O=c1[nH]c2ccc(NS(=O)(=O)c3ccc(F)c(Cl)c3)cc2[nH]1", "outcome": "inactive"},
      {"compound": "O=C(O)c1cccc2c1Oc1ccccc1S2(=O)=O", "outcome": "inactive"},
      {"compound": "CCN1CNC(=S)N(CCc2ccccc2)C1", "outcome": "inactive"},
      {"compound": "CCOc1ccc2nc(Cl)c(C3CC(c4ccccc4)=NN3C(=O)c3cccs3)cc2c1", "note": "(centres undefined)", "outcome": "inactive"},
      {"compound": "O=C(NCCC1CCCCN1S(=O)(=O)c1ccc(F)cc1)C(=O)NCc1ccccn1", "note": "(centres undefined)", "outcome": "inactive"},
      {"compound": "CC(C(=O)N1CCCCC1)n1ncn2cccc2c1=O", "note": "(centres undefined)", "outcome": "inactive"},
      {"compound": "CCOc1ccc(N(CC(=O)N2CCC(Cc3ccccc3)CC2)S(C)(=O)=O)cc1", "outcome": "inactive"},
      {"compound": "OCCN1CCN(CC(O)COc2ccc3ccccc3c2)CC1", "note": "(centres undefined)", "outcome": "inactive"},
      {"compound": "C#CC[N+]1(CC#Cc2ccccc2)CCCC1", "outcome": "inactive"},
      {"compound": "CC1(C(=O)O)Cc2ccccc2C(=O)O1", "note": "(centres undefined)", "outcome": "inactive"},
      {"compound": "CC12CCC(C(=O)Nc3cc(F)ccc3F)(CC1=O)C2(C)C", "note": "(centres undefined)", "outcome": "inactive"},
      {"compound": "O=C(c1ccc(S(=O)(=O)N2CCOCC2)cc1)N1CCN(c2cccc(Cl)c2)CC1", "outcome": "inactive"},
      {"compound": "CN(C)CCCN(CCCN(C)C)C(=S)Nc1ccc(S(=O)(=O)N2CCOCC2)cc1", "outcome": "inactive"},
      {"compound": "CC1(C)CC(=O)C(N=Nc2ccc(Br)cc2)=C(O)C1", "outcome": "inactive"},
      {"compound": "COCc1nnc(NC(=O)c2ccc(S(=O)(=O)N(C)C3CCCCC3)cc2)o1", "outcome": "inactive"},
      {"compound": "O=C(c1ccccc1S(=O)(=O)NCc1ccccc1)N1CCCC1", "outcome": "inactive"},
      {"compound": "C=CCn1c(Sc2nc(C)cs2)nc2c1c(=O)[nH]c(=O)n2C", "outcome": "inactive"},
      {"compound": "O=C(NCc1cccnc1)C1c2ccccc2C(=O)N1C1CCCC1", "note": "(centres undefined)", "outcome": "inactive"},
      {"compound": "NNc1ccc([N+](=O)[O-])c2[nH][nH]c(=O)c12", "outcome": "inactive"},
      {"compound": "CCCNC(=O)c1ccccc1NC(=O)c1ccc(CSc2ccccc2)cc1", "outcome": "inactive"},
      {"compound": "COc1ccc(-c2cc(C)nc(SCC(=O)c3cccc([N+](=O)[O-])c3)n2)cc1", "outcome": "inactive"},
      {"compound": "C=C1C(=O)C2=CC1CCC(=O)C1(C)CCC(OC(C)=O)C(C)(C)C1CC2O", "note": "(centres undefined)", "outcome": "inactive"},
      {"compound": "CCn1c(SCC(=O)n2nc(C)cc2C)nnc1-c1ccc2c(c1)OCO2", "outcome": "inactive"},
      {"compound": "O=C(Nc1ccc(Br)cn1)C1CCN(S(=O)(=O)c2cccs2)CC1", "outcome": "inactive"},
      {"compound": "O=C(/C=C/c1cccs1)N1CCN(c2ccc(O)cc2)CC1", "outcome": "inactive"},
      {"compound": "Cc1ccc(Nc2nc3nonc3nc2N(C)C)cc1", "outcome": "inactive"},
      {"compound": "CCc1nc2ccc(Cc3ccc4nc(CC)[nH]c4c3)cc2[nH]1", "outcome": "inactive"},
      {"compound": "Cc1ccc(S(=O)(=O)N(CC(=O)N/N=C/c2cccc3c2OCCO3)c2ccccc2F)cc1", "outcome": "inactive"},
      {"compound": "Cc1ccc(-n2c(Cc3cccn3C)nnc2SCC(=O)Nc2nnc(C)s2)cc1", "outcome": "inactive"},
      {"compound": "Cn1cnnc1SCC(=O)Nc1ccccc1C(=O)NC1CC1", "outcome": "inactive"},
      {"compound": "N#Cc1ccccc1NC(=O)COC(=O)c1ccc(S(=O)(=O)N2CCCC2)cc1", "outcome": "inactive"},
      {"compound": "COCC(=O)Nc1nnc(COc2ccccc2)s1", "outcome": "inactive"},
      {"compound": "O=C(NC(=O)N1CCN(c2ccc([N+](=O)[O-])cn2)CC1)c1c(Cl)cccc1Cl", "outcome": "inactive"},
      {"compound": "CC1CC(C)CN(S(=O)(=O)c2ccc(NC(=O)c3ccc(=O)[nH]c3)cc2)C1", "note": "(centres undefined)", "outcome": "inactive"},
      {"compound": "COc1ccc(-n2ncc3c(NCc4ccccn4)ncnc32)cc1", "outcome": "inactive"},
      {"compound": "CC(=O)Nc1ccc(S(=O)(=O)N2CCN(Cc3ccccn3)CC2)cc1", "outcome": "inactive"},
      {"compound": "COc1ccc(S(=O)(=O)N(CCc2ccccc2)CC(=O)NC(C)C)cc1", "outcome": "inactive"},
      {"compound": "O=C(Cn1c(=O)oc2ccccc21)N1CCN(S(=O)(=O)c2ccccc2)CC1", "outcome": "inactive"},
      {"compound": "CCOC(=O)N1CCN(c2c(NCc3ccccc3Cl)c(=O)c2=O)CC1", "outcome": "inactive"},
      {"compound": "CC(C)(C)OC(=O)N1CCN(c2ccc([N+](=O)[O-])cc2)CC1", "outcome": "inactive"},
      {"compound": "CC(C)(C)C(=O)O/N=C(\\N)c1c(Cl)cccc1Cl", "outcome": "inactive"},
      {"compound": "C=CCc1ccc(OCCOCCNCCCC)c(OC)c1", "outcome": "inactive"},
      {"compound": "Cn1c(=O)c2c(nc(CN3CCOCC3)n2CCN2CCOCC2)n(C)c1=O", "outcome": "inactive"},
      {"compound": "O=C(CSc1nc(-c2ccccc2)cc(C(F)(F)F)n1)c1cccc([N+](=O)[O-])c1", "outcome": "inactive"},
      {"compound": "COc1ccc(CCNC(=O)CSc2nc(-c3ccco3)cc(C(F)(F)F)n2)cc1", "outcome": "inactive"},
      {"compound": "Cc1c(F)cccc1NC(=O)CCCCCC1NC(=O)NC1C", "note": "(centres undefined)", "outcome": "inactive"},
      {"compound": "Cc1ccc(S(=O)(=O)C(F)(F)F)cc1NC(=O)c1cccnc1", "outcome": "inactive"},
      {"compound": "COc1cc([N+](=O)[O-])ccc1NC(=O)Oc1ccc(NC(C)=O)cc1", "outcome": "inactive"},
      {"compound": "O=c1cc(-c2ccc(O)c(O)c2)oc2cc(O)c(C3OC(CO)C(O)C(O)C3O)c(O)c12", "note": "(centres undefined)", "outcome": "inactive"},
      {"compound": "CC1C(=O)N2CCCc3cc(NC(=O)C(=O)NCc4cccnc4)cc1c32", "note": "(centres undefined)", "outcome": "inactive"},
      {"compound": "COc1cc(C2Nc3ccccc3C(=O)N2c2ccccc2)ccc1O", "note": "(centres undefined)", "outcome": "inactive"},
      {"compound": "Clc1ccc(-c2nc3cnccn3c2Nc2ccc3c(c2)OCO3)cc1", "outcome": "inactive"},
      {"compound": "COc1cccc(-c2cc(C(=O)Nc3c(C)n(C)n(-c4ccccc4)c3=O)no2)c1", "outcome": "inactive"},
      {"compound": "CC[n+]1ccc(C)c2cc(S(=O)C(F)(F)F)ccc21", "note": "(centres undefined)", "outcome": "inactive"},
      {"compound": "COc1ccc(CNC(=O)c2ccc(NC(=O)C3CCCO3)cc2)cc1", "note": "(centres undefined)", "outcome": "inactive"},
      {"compound": "COc1ccc(C(=O)Nc2nncs2)cc1S(=O)(=O)N1CC(c2ccccc2)CC1=O", "note": "(centres undefined)", "outcome": "inactive"},
      {"compound": "COC(=O)C(C(=O)Nc1ccc(OC)cc1)C1CCCCCC1", "note": "(centres undefined)", "outcome": "inactive"},
      {"compound": "COCCn1nnnc1C(c1cccs1)N1CCN(c2cc(C)ccc2C)CC1", "note": "(centres undefined)", "outcome": "inactive"}
    ]}
  ]
}
